hERG WT inh: KCNH2 (human, wildtype) channel inhibition; U2OS, BacMam KCNH2, thallium flux FluxOr; stronger effect = lower value; 0.37% of 340,000 active; Q12809; activity change, % at 1.84 µM;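 active means maximum activity change below -70%; inconclusive means maximum activity change between -70% and -50%; inactive means maximum activity change above -50%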; further: on the % scale 0 is the no-effect control and ±100 the full control effect
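U2OS cells were transduced with wild-type KCNH2 virus (2.03 x 10^8 / mL) for 4 h at room temperature, then cultured overnight at 37 C. Thallium flux was read with FluxOr dye. Rate constants were normalized to DMSO controls.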
S-ASM inh: inhibitors of human secretory acid sphingomyelinase; 0.006% of 340,000 active; P17405; AID 504937; placental ASM, HMU-PC fluorogenic substrate, 60 min; Potency, µM (highest dose often 57.5 µM), without a hit: at the highest dose activity change, negative = inhibition, most hits filed as inhibitors; further: potency means the concentration at half of the fitted maximal effect
Target sequence (P17405 47-631 limits assumed): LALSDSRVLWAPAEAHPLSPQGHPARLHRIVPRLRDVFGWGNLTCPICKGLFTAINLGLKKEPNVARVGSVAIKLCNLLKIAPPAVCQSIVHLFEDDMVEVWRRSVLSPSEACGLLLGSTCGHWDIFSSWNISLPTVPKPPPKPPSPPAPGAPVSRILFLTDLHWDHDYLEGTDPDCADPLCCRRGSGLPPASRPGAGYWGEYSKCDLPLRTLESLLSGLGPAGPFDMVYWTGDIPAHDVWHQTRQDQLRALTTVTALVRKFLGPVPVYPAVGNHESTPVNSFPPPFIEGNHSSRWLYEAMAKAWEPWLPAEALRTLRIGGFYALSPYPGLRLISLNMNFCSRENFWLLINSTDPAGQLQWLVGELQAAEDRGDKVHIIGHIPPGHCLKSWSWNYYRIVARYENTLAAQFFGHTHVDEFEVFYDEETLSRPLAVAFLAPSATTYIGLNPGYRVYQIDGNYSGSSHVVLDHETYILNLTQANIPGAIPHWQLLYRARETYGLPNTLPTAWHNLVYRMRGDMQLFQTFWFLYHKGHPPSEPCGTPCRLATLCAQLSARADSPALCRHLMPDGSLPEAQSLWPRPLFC
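Fluorescence read-out (Ex 386 nm, Em 447 nm) after stopping the reaction at pH 10. Enzyme: ASM from human placenta; substrate HMU-PC0, 9 uM final; 60 min, 37 °C. Compound preincubation 10 min, ambient temperature.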
KCNH2 3.1 block: inhibitors of human KCNH2 3.1 potassium channel isoform; 0.95% of 340,000 active; U2OS KCNH2 3.1, thallium flux FluxOr; stronger effect = lower value; activity change, % (tested at about 1.8 µM); AID 720553;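 active means maximum activity change below -70%; inconclusive means maximum activity change from -70% to -50%; inactive means maximum activity change above -50%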;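 further: thallium influx rate constant from kinetic fluorescence after stimulation buffer; on the % scale 0 is the no-effect control and ±100 the full control effect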
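Measured as rate of thallium-driven FluxOr signal in transduced U2OS cells carrying the 3.1 channel, read kinetically for 2 min upon stimulation; values are rate constants scaled to DMSO control wells.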
MmCpn inh: M. maripaludis TRiC chaperonin inhibition | Potency, µM (top dose mostly 76.9 µM), for the others: at the top dose activity, negative = inhibition, usual class: inhibitors | 0.031% of 330,000 active | purified Mm-Cpn ATPase, ADP Transcreener TR-FRET | AID 504842; further: potency means the concentration at half of the fitted maximal effect; on the % scale 0 is the no-effect control and ±100 the full control effect; nearly all actives have a fitted effect of over 80% in size
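Measured: ADP formation by purified Mm-CPN. Conditions: 25 nM protein, 10 uM ATP, Tris pH 7.4 with Mg2+, K+ and DTT, 37°C for 30 min. Detection: Transcreener HTRF after 30 min at room temperature.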
p53 reactivator: mutant p53 re-activation in reporter cells; H1299 p53-A138V BP100-luciferase reporter, luminescence, 24 h; Potency, µM (highest dose often 92.2 µM), without a hit: top-dose activity change, positive = activation, usual class: activators; 0.063% of 320,000 active; further: potency means the concentration at half of the fitted maximal effect; % of control where 0% means no effect; nearly all actives have a fitted effect of over 45% in size
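H1299 (p53-null), stable ts p53-A138V + BP100-Luc; 1000 cells/well, Opti-MEM/10% FBS; cpd 4 pt, 1:5; 24 h, 37 deg C, 5% CO2; detection reagent 10 min RT; luminescence.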
uPA generation: blocks generation of uPA at the cell surface. AID 540303. Potency, µM (series often up to 38.3 µM), without a hit: at the top dose activity change, negative = inhibition, usual class: inhibitors. 0.31% of 330,000 active. cell surface uPA generation assay, qHTS; active means well fitted inhibition curve with a large enough effect; inconclusive means small, poorly fitted or top-dose-only effect; inactive means no such curve, though single readings can be large or run the other way; tested in mouse RAW 264.7 cells; further: potency means the concentration at half of the fitted maximal effect; on the % scale 0 is the no-effect control and ±100 the full control effect; nearly all actives have a fitted effect of over 55% in size
* marks the source's active call; other numbers are inactive results; i = inactive; ? = inconclusive; nt = not tested or not shown; ! = not confirmed by another sample; [ ] = remark or other dose. Rows were chosen to be rich in hits. Some 1.4% of all compounds tested hit in one or more screens of this group. Unless noted, the call rests on the fitted dose curve; in most records, active means well fitted curve in the direction sought with a large enough effect; inconclusive means small, poorly fitted or top-dose-only effect, or another doubt; inactive means no such curve, though single readings can be large; an effect the other way counts as inactive or inconclusive.

SMILES | hERG WT inh | S-ASM inh | KCNH2 3.1 block | MmCpn inh | p53 reactivator | uPA generation
COc1ccc(N/C=C/C(=O)c2ccccc2)cc1 | 3.0 | 1.6% | -20.8 | -1.7% | -3.4% | 10µM*
O=[N+]([O-])c1ccc(N(CC(O)CN2CCCCC2)S(=O)(=O)c2ccccc2)cc1 (stereo not given) | -43.8 | -0.1% | -75.8* | -9.3% | -2.3% | -0.5%
CCOc1ccccc1NC(=O)CN(c1ccc(OC)c(OC)c1)S(=O)(=O)c1ccc(C)cc1 | -10.2 | nt | -108.1* | nt | nt | nt
CC(C)CC(=O)Nc1c2c(nn1-c1cccc(Cl)c1)CS(=O)(=O)C2 | nt | -6.9% | -16.5 | -1.5% | -1.5% | -9.5%
COC(=O)c1cn(C(=O)c2ccc(OC)cc2)c2ccccc12 | 6.1 | -8.5% | 0.5 | -1.4% | nt | -12.2%
CC1C2CC(C(CN(C)C)/C2=N/O)C1(C)C (stereo not given) | 0.4 | -0.4% | 12.1 | 1.4% | -1.9% | nt
Cc1cc(C(=O)Nc2c(C)nn(Cc3c(Cl)cccc3Cl)c2C)no1 | 6.7 | 3.7% | -18.5 | 0.3% | 2.4% | nt
CC(C)n1cc2c(N)ncnc2n1 | -1.7 | 6.0% | 14.5 | nt | nt | -1.1%
O=C(Nc1cnn(C23CC4CC(CC(C4)C2)C3)c1)c1cc(-c2ccccc2)on1 | -11.1 | -4.7% | -74.7* | 1.0% | 1.0% | 6.0%
CCOc1ccc(C(=O)Nc2cc(-c3nc4ccccc4[nH]3)ccc2C)cc1[N+](=O)[O-] | -31.0 | ? | -85.8* | 1.4% | -3.8% | -14.4%
COc1ccc(Br)cc1CN(C)CC(=O)Nc1cccc(S(=O)(=O)N2CCCC2)c1 | 6.1 | -3.5% | -14.6 | -6.5% | 0.0% | -3.2%
Cc1cc(C)c(CN2CCC(CO)(CCOc3ccccc3)CC2)cc1C | -35.2 | -2.6% | -111.0* | -1.2% | -3.8% | -4.8%
COc1ccc(CN(CCc2ccccc2)Cc2ccccc2)cc1OC | -22.8 | -2.6% | -82.1* | -1.8% | nt | 11.1%
COc1cc2c(cc1OC)C(CNC(=O)C=Cc1cc(OC)c(OC)c(OC)c1)C2 (stereo not given) | -21.9 | nt | 0.9 | nt | nt | nt
CCN1CCN(c2nc3sc4c(c3c(=O)n2-c2ccc(OC)cc2)CCCCC4)CC1 | -0.4 | -0.4% | -71.4* | 1.4% | 0.5% | nt
CN1CCc2c(c3ccccc3n2Cc2ccccc2)C1 | 1.3 | -1.2% | -77.4*! | -1.9% | -6.1% | 12.5%
COc1cc(OC)cc(C(=O)Nc2cccc(NC(=O)c3ccccc3)c2)c1 | 0.7 | -3.4% | -3.6 | 0.8% | -3.1% | -1.5%
O=C(/C=C/c1ccc(OC(F)F)cc1)OCC(=O)N1CCN(C(=O)c2ccco2)CC1 | 48.8 | 0.3% | -21.9 | -4.8% | -6.2% | -0.9%
Cc1ccc(C(=O)OCN2C(=O)c3ccccc3C2=O)cc1S(=O)(=O)N1CCOCC1 | -5.6 | -2.2% | -1.1 | 1.4% | 6.0% | -3.1%
CN(C)CCNC(=O)C(=O)Nc1ccc2c(c1)N(S(=O)(=O)c1cccs1)CCC2 | -5.8 | 1.6% | 12.4 | -20.9% | -2.9% | 4.47µM*
O=C(CSc1nc2ccccc2c(=O)n1Cc1ccco1)Nc1cccc(O)c1 | 0.7 | -1.4%[11.5 µM] | -21.0 | -1.5% | 4.4% | 2.5%
Cc1ccccc1C(=O)Nc1cccc(NC(=O)c2ccccc2[N+](=O)[O-])c1 | -6.0 | -8.8% | -2.6 | 1.0% | nt | 4.47µM*
Cc1ccc(N(CC(O)CN2CCCCC2)S(=O)(=O)c2ccccc2[N+](=O)[O-])cc1 (stereo not given) | 7.5 | 1.5% | -3.7 | -0.3% | 6.6% | -8.7%
NC(=O)CSc1nc2ccccc2c(=O)n1Cc1ccco1 | -13.4 | 3.1% | -2.8 | -1.3% | -2.9% | -2.4%
COCCN1CCn2c(nc3cc(NC(=O)NC4CCCCC4)ccc32)C1 | 3.1 | 126.9% | -2.6 | -3.9% | 11.0% | -1.6%
SMILES | hERG WT inh | S-ASM inh | KCNH2 3.1 block | MmCpn inh | p53 reactivator | uPA generation
Cc1ccc(C2C3=C(CC(C)(C)CC3=O)OC3=C2C(=O)CC(C)(C)C3)cc1 | 1.2 | 0.3% | -85.0* | 1.4% | -3.6% | 1.7%
O=C(Nc1ccccc1O)N1c2ccccc2Sc2ccccc21 | 0.5 | 25.1µM* | -3.2 | -3.7% | nt | 1.5%
COc1ccc(N2CCN(S(=O)(=O)c3cc4c(cc3C)N(C(C)=O)CCO4)CC2)cc1 | 2.0 | 3.8% | -18.4 | -4.8% | 12.0% | 7.3%
O=C1C=C(c2ccc3ccccc3c2)C[C@@H](c2ccc(F)cc2)C1 | -7.3 | 0.3% | -85.8* | 2.6% | ? | 4.7%
CCN(Cc1cnn(C)c1)C(=O)c1ccc2nc(Cc3ccccc3F)oc2c1 | 1.3 | nt | 0.1 | nt | nt | nt
O=C(Nc1ccc(NC(=O)c2ccccn2)cc1)C(=O)Nc1ccc2c(c1)OCCO2 | -1.5 | -1.1% | 0.4 | 2.1% | -8.1% | -3.1%
Cc1ccc(C(=O)C2(C)C3c4cc(Br)ccc4OC(=O)C32C(=O)c2ccco2)cc1 (stereo not given) | -11.7 | -2.5% | -114.1* | -2.1% | 3.2% | 4.3%
O=C(Nc1ccn(Cc2ccc(Cl)cc2)n1)c1ccccc1 | -6.7 | 0.1% | 3.1 | 1.4% | 2.8% | 5.5%
CCCOc1ccc(C(=O)N2CCN(c3ccc(NC(=O)CC)cc3Cl)CC2)cc1 | -48.3 | -9.8% | -86.2* | 2.0% | -9.4% | 1.1%
N#CCC(=O)Nc1ccc(C(=O)OCC(=O)N=c2sccn2Cc2ccccc2Cl)cc1 | -25.8 | -5.6% | 15.3 | -24.4% | 1.7% | 5.6%
CCOc1ccc(NC(=O)COC(=O)c2ccc3ncsc3c2)cc1OCC | -7.4 | 8.3% | 4.3 | -5.9% | 1.6% | 0.6%
COc1ccc(N=Cc2cc(Cc3ccccc3Cl)cc([N+](=O)[O-])c2O)cc1OC | 13.7 | -7.0% | 0.8 | 1.0% | -1.0% | 5.3%
CCOC(=O)N1CCN(c2c(NCc3ccc(Cl)cc3)c(=O)c2=O)CC1 | 16.1 | 0.2% | 2.0 | -0.3% | 18.4% | 2.82µM*
CN(C)S(=O)(=O)c1cccc(-c2nn(-c3ccccc3)cc2/C=C(\C#N)c2nc3ccccc3[nH]2)c1 | 6.0 | 214.8% | -75.6* | -5.1% | -5.8% | 3.9%
O=C(O)C1CCN(c2nc(-c3ccccc3)c3cc(Br)ccc3n2)CC1 | -13.5 | 25.4% | 7.2 | -20.9% | 7.3% | -2.8%
COc1ccc(C(=O)NCc2cc(C)nc3ccccc23)cc1 | -1.5 | -3.2% | 8.1 | -1.9% | 2.8% | 7.08µM*
COC(=O)CC(=O)CSc1nc2c(cc1C#N)CCC2 | -8.3 | 43.9% | 20.8 | -10.2% | ? | 5.9%
COc1ccc(-c2cc(C)no2)cc1S(=O)(=O)N1CCN(c2ccc([N+](=O)[O-])cc2)CC1 | -77.6* | -1.6% | -105.7* | 1.3% | -3.0% | -13.6%
CC(C)CN1CCNC(=O)C1CC(=O)NCCc1cnn(-c2ccccc2)c1 (stereo not given) | 3.0 | 7.4% | -114.1* | 1.5% | -0.2% | -0.5%
Cc1cc(CN2CCC(n3nccc3NC(=O)c3ccccc3Cl)CC2)cc(C)c1O | -1.0 | 0.0% | -77.0* | -2.4% | 2.3% | -15.0%

Source: PubChem BioAssay
